Compounds with a hit are over-represented: about 4.8% of the library has one in this group of screens.
ssDAF-12 act: S. stercoralis DAF-12 nuclear receptor activators, primary screen, cell-based, luminescence, HEK293, GRIP1 co-expression, lit1-tk-luc; Nuclear hormone receptor DAF-12 (Strongyloides stercoralis); HEK293 ssDAF-12/GRIP1 lit1-tk-luc reporter; % of 3 µM dafachronic acid response; activation, % at 6.8 µM; hit rate 1% among 370,000; AID 652126, 2013;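 active means activation above the mean over all tested compounds plus 3 SD, cut at about 0.9% in these data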;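 further: 0% = DMSO-only wells and 100% = 3 µM delta7-dafachronic acid wells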
DAX1 inh-1: DAX1 (NR0B1) inhibitors, primary screen, cell-based, HEK293, Gal4-DAX1, luciferase luminescence; Nuclear receptor subfamily 0 group B member 1 (Homo sapiens), P51843; hit rate 0.99% among 340,000; HEK293 Gal4-DAX1 luciferase reporter; inhibition, % at 6.75 µM;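 active means inhibition above the mean over all tested compounds plus 3 SD, cut at about 4.2% in these data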;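 further: 0% = DAX1-transfected cells with DMSO and 100% = empty-vector control cells with DMSO; inhibition shows as a rise in luminescence from relieved DAX1 repression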
Target sequence (P51843 207-470 limits assumed): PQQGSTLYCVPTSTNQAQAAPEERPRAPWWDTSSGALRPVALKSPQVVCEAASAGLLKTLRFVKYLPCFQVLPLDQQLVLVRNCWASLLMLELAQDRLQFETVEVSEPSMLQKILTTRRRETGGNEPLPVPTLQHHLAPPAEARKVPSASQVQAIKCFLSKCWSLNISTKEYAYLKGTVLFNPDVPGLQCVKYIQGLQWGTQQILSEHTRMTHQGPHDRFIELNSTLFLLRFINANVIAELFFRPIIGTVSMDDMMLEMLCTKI
hcDAF-12 act: H. contortus DAF-12 nuclear receptor activators, primary screen, cell-based, luminescence, HEK293, lit1-tk-luc reporter | HEK293 hcDAF-12 lit1-tk-luc reporter; 0% DMSO, 100% Δ7-dafachronic acid | activation, % at 6.8 µM | hit rate 1.4% among 370,000 | AID 652067, 2013;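 active means activation above the mean of all tested compounds plus 3 SD, cut at about 5.5% in these data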;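 further: 100% = response to 3 µM Δ7-dafachronic acid high control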
hgDAF-12 ag: H. glycines DAF-12 receptor agonists, primary screen, cell-based, luminescence, HEK293, GAL4 fusion, UAS-luciferase; Nuclear hormone receptor DAF-12 (Heterodera glycines), GAL4 fusion; HEK293 GAL4-hgDAF12 UAS-luciferase reporter, agonist luminescence; normalized to butyrate control; activation, % at 6.8 µM; hit rate 1.8% among 370,000; AID 687014, 2013;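 active means activation above a cutoff set at the mean of all screened compounds plus 3 SD, cut at about 10% in these data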;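 further: 0% = DMSO wells and 100% = sodium butyrate wells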
DAX1 inh-2: DAX1 (NR0B1) inhibitors on StAR promoter, primary screen, cell-based, luminescence, SF-1 (NR5A1), full-length DAX-1. HEK293T StAR-luciferase reporter, SF-1/DAX-1 repression relief. inhibition, % at 6.8 µM. hit rate 1.1% among 370,000;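 active means inhibition above the mean over all tested compounds plus 3 SD, cut at about 3.6% in these data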;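 further: 0% = DAX-1 cells with DMSO and 100% = cells lacking DAX-1 with DMSO; higher inhibition means more luminescence from relief of DAX-1 repression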
SMARCA2 act: SMARCA2 (BRM) function activators, primary screen, cell-based, luminescence, high throughput | MG213 cells, MMTV-luciferase reporter, dexamethasone, overnight | activation, % at 9.1 µM | hit rate 1% among 370,000 | AID 652017, 2013; in the data active means activation above about 7.8%;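 further: 0% = vehicle wells and 100% = reference activator wells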
Starred values were filed as active, the others as inactive; x = not tested or not shown.

SMILES | ssDAF-12 act | DAX1 inh-1 | hcDAF-12 act | hgDAF-12 ag | DAX1 inh-2 | SMARCA2 act
CCOC(=O)C1CCN(CC(C)(C)NS(=O)(=O)c2ccc(Cl)cc2)CC1 | -1 | 0 | -2 | -1 | 0 | -2
O=C(COc1ccc(S(=O)(=O)NCc2ccccc2)cc1Cl)NCc1ccccn1 | -2 | -2 | -2 | -2 | 0 | -2
CC(=O)N1c2ccc(S(=O)(=O)NCCC(=O)NC3CCCCCC3)cc2CC1C (centres undefined) | -2 | -1 | -2 | -2 | 0 | 0
CN(CCC#N)C(=S)Nc1ccc(F)cc1 | 0 | x | 2 | 0 | 0 | -4
O=C(O)c1ccc(/C=N/NC(=O)c2ccc(F)cc2)cc1 | -1 | 1 | 1 | -1 | 0 | -2
CC(=O)N1CCN(Cc2nc3ccc(Cl)cc3n2CCO)CC1 | 0 | 0 | 1 | -2 | 0 | 0
CCCOc1ccc(F)cc1-c1cc(C(=O)NCc2ccco2)[nH]n1 | -1 | x | -3 | 3 | -2 | -1
O=C(N/N=C\c1ccccc1)c1ccccc1-n1cccc1 | 1.2* | 2 | 4 | 3 | -1 | 3
CCOC(=O)c1[nH]c2ccccc2c1NC(=O)Nc1ccc(OC)cc1 | 0.9* | 1 | 4 | 2 | 0 | 1
O=C(Nc1cccc2ccccc12)ON=C1CCCCC1 | 1.0* | x | 2 | -1 | 0 | 1
Cc1ccc(/C=C/C(=O)NCc2ccccn2)o1 | -1 | 0 | 0 | -3 | -1 | -1
O=C(CCC(=O)NNc1nc2ccccc2c2nc(-c3ccccc3)nn12)NCCCN1CCOCC1 | 0 | 0 | 5.6* | 5 | 0 | 3
c1ccc2oc(SCc3cn4ccccc4n3)nc2c1 | -1 | 2 | 5.9* | 10 | 3.7* | 0
Cc1ccc(C(=O)NNC(=O)c2cccc(C)c2)cc1 | -1 | 1 | -1 | 11* | 1 | 0
N#CCOc1nc(N2CCCC2)nc(N2CCCC2)n1 | -1 | -1 | -1 | -2 | 0 | -3
CN(C)CCN1C(=O)C(=O)/C(=C(/O)c2ccc3c(c2)OCCO3)C1c1ccccn1 (centres undefined) | -1 | 5.2* | 1 | 4 | 0 | 6
CC(=O)c1c(C)[nH]c(C(=O)Nc2ccc3c(c2)OCCO3)c1C | 1 | 1 | 3 | 11* | 3 | 2
COC(=O)c1ccc(NC(=O)c2ccc3nsnc3c2)cc1 | -1 | -1 | -3 | 3 | 0 | -3
O=C(NC1CCCCCC1)c1ccc(=O)n(Cc2ccccc2)n1 | -2 | 4.5* | -1 | -2 | 0 | 2
COc1ccccc1NC(=O)N(CCN1CCCC1)Cc1cc2cc(C)ccc2[nH]c1=O | -1 | 0 | 2 | 2 | 1 | 1
COc1cc(CNCCc2ccccc2)cc(Br)c1OCC(=O)Nc1ccccc1C | 0 | 4.3* | -2 | 1 | 1 | 3
O=C(CCCN1C(=O)NC2(CCCC2)C1=O)Nc1ccc(F)cc1 | -1 | 2 | 1 | 1 | -1 | 2
O=C1CC(C(=O)Nc2ccccc2)S/C(=N\NC(=O)c2ccccc2Cl)N1 (centres undefined) | -2 | 4.3* | 0 | 3 | 0 | -1
Cc1cc(C)n(-c2cc(C(C)(C)C)nc3c(-c4ccc(Cl)cc4)cnn23)n1 | -1 | 0 | -2 | 1 | 0 | -1
O=c1cc(-c2ccccc2)oc2ccccc12 | -1 | 6.0* | 0 | 7 | 3 | 4
SMILES | ssDAF-12 act | DAX1 inh-1 | hcDAF-12 act | hgDAF-12 ag | DAX1 inh-2 | SMARCA2 act
CC1CCN(C(=O)CSc2nnc(Cc3ccccc3)o2)CC1 | -1 | 0 | -2 | -1 | -1 | 0
CC(C)OC(=O)CSc1nc2cc3c(cc2cc1C#N)OCO3 | -1 | 1 | -2 | 3 | -1 | 4
O=C1NCCCN1C1OC(CO)C(O)C1O (centres undefined) | -1 | 1 | -1 | 1 | -1 | 1
CCn1c(=O)c([N+](=O)[O-])c(NCCc2ccccc2)c2ccccc21 | x | -2 | x | x | x | x
CC(=O)Oc1ccc(C(=O)[C@H]2[C@H]3C(=O)N(c4ccc(C)cc4C)C(=O)[C@H]3[C@@H]3C=CC=NN32)cc1 | -1 | 4.2* | -1 | 1 | 0 | -2
O=C(Nc1ccc2c(c1)OCCO2)c1cncc(Br)c1 | 0 | 1 | 3 | 11* | 2 | 0
COC(=O)COc1ccc(S(=O)(=O)N2CCCCC2)cc1[N+](=O)[O-] | -2 | -1 | 2 | -3 | 0 | -2
CCOC(=O)c1[nH]c2ccccc2c1NC(=S)Nc1cc(C)ccc1C | 0 | 2 | 6.1* | 5 | -1 | -1
CC(C)c1ccc(NC(=O)C(c2ccccc2)N2CCOCC2)cc1 (centres undefined) | -1 | 1 | 1 | 4 | 0 | 1
CC(=O)c1sc(NC(=O)COc2ccc([N+](=O)[O-])cc2)nc1C | -1 | 0 | -1 | 0 | 0 | -2
O=C(C1=C[C@@H](c2coc3ccccc3c2=O)C[C@@H](OCc2ccc(CO)cc2)O1)N1CCOCC1 | -1 | 0 | -2 | -1 | 0 | 1
O=C(Nc1ccc(N2CCOCC2)c(Cl)c1)c1ccc(F)cc1 | -1 | 5.2* | 0 | 6 | 1 | 5
Cc1ccc(C)c(NC(=S)NCCCN2CCOCC2)c1 | 0.9* | 0 | -1 | 3 | 1 | 1
CCn1nc(C)c(Br)c1-c1nc(-c2ccc(C)cc2)no1 | 1.0* | x | 3 | 0 | 0 | -3
C/C=C/c1ccccc1OCCCN1CCC(C(O)(c2ccccc2)c2ccccc2)CC1 | -1 | x | 0 | -1 | 0 | -7
Cc1ccc(OCC(=O)Nc2ccc3c(c2)CCC3)c([N+](=O)[O-])n1 | -2 | 1 | 5 | 3 | 1 | 3
Nc1ccccc1SCC(=O)Nc1ccc2c(c1)OCO2 | 0 | 0 | 1 | 5 | 4.2* | 1
Clc1ccc(CSc2ccc(-c3ccccn3)nn2)cc1 | -1 | 2 | 4 | 5 | 1 | 1
O=S1(=O)N=C(N/N=C/c2cccs2)c2ccccc21 | -1 | 4.5* | -1 | 1 | 0 | 0
COc1ccc(NC(=S)N2CCCC2)c(OC)c1 | -1 | 4.6* | 1 | 2 | 0 | 0
CCOC(=O)C1CCCN(C2=NC(=O)/C(=C/c3ccc(N(C)C)cc3)S2)C1 (centres undefined) | -1 | -1 | 1 | 2 | 0 | 1

Screens: PubChem, The Scripps Research Institute Molecular Screening Center
